Activity calls are given as the source filed them. The calls were made as follows: active = hit-call score of the fitted dose curve at least 0.9, where 1 is the maximum; inactive = score below 0.9.

Read-out in the test: Interleukin-1 alpha (IL1a), IL1A (gene 3552)
The experiment in a line: BSK_BF4T_IL1a: BioMAP Diversity Plus: BF4T Assay for Interleukin-1 alpha (IL1a) Biomarker Activity (AID 2284264). As to conditions: primary human bronchial epithelial cells with fibroblasts. As for the experimental part: BSK_BF4T is a cell-based, multiplexed-readout assay that uses bronchial epithelial cells and dermal fibroblasts, a human vascular primary cell, with measurements taken at 24 hours after chemical dosing in a microplate: 96-well plate.BSK_BF4T_IL1a is an assay component measured in the BSK_BF4T assay. It measures IL-1a antibody related to regulation of gene expression using ELISA technology.Data from the assay component BSK_BF4T_IL1a was analyzed at the endpoint, BSK_BF4T_IL1a, in the positive analysis fitting direction relative to DMSO as the negative control and baseline of activity. Using a type of binding reporter, gain or loss-of-signal activity can be used to understand protein changes. To generalize the intended target to other relatable targets, this assay endpoint is annotated to the 'cytokine' intended target family, where the subfamily is 'interleukins'.
The levels of cell surface (or secreted, indicated by the prefix "s") biomarker endpoints were measured by ELISA. Overt cytotoxicity to cells in confluent adherent cultures (all systems other than the BT system) was assessed by measuring total protein levels using sulforhodamine B (SRB) staining in parallel cultures at the time of biomarker measurements, indicated as SRB endpoints. For proliferation assays for adherent cell types, individual cell types are cultured at sub-confluence and relative cell numbers quantified by SRB staining at time points optimized for each system (48 h: 3C and CASM3C systems; 72 h: BT and HDF3CGF systems; 96 h: SAg system). SRB was performed by staining cells with 0.1% SRB after fixation with 10% TCA and reading wells at 560 nm.Viability and proliferation of PBMC (T cells) was quantified by Alamar Blue reduction for the SAg and BT systems. For PBMC viability (referred to as PBMC Cytotoxicity within the assay endpoint names), cells were plated (75,000/well in a 96-well plate) and then chemical samples added for 1 h before addition of activators, SEB and TSST-1 (20 ng/mL final concentration each). Cells were incubated for 90 h. Then, Alamar Blue (20 uL/well) (Invitrogen, Cat DAL1100) was added for 6 h, and the plates were read with a fluorescence microplate reader at 546/580 nm (excitation/emission). For PBMC proliferation, cells were plated and activated as above but incubated for only 16 h prior to addition of Alamar Blue. Plates were read after 6 h.
As to `O=C(O)C(F)(F)C(F)(F)C(=O)O`, the outcome was inactive.
Consider `CC(O)C(F)(F)C(F)(F)F` (centres undefined), for which the outcome was inactive.
As for `O=C(O)C(F)(OC(F)(F)C(F)(F)C(F)(F)F)C(F)(F)F` (centres undefined), the entry is “inactive”; as for `OCC(F)(F)OC(F)(F)C(F)(F)OC(F)(F)C(F)(F)OC(F)(F)F`, “inactive”.
The entry for `FC(F)(F)C(F)(C(F)(F)F)C(F)(F)C(F)(F)CC1CO1` (centres undefined) is “inactive”; for `OCC(F)(F)OC(F)(F)C(F)(F)OC(F)(F)C(F)(F)OC(F)(F)CO` it is “inactive”; for `O=C(O)C=CC(F)(C(F)(F)F)C(F)(F)F` it is “inactive”.
Consider `O=C(O)C(F)(F)OC(F)(F)C(F)(F)OC(F)(F)C(=O)O`, for which the outcome was inactive.
In the case of `O=C(O)C(F)(F)OC(F)(F)C(F)(F)OC(F)(F)F`, the result was inactive.
As to `NC(=O)C(F)(F)C(F)(F)F`, the outcome was inactive.
As for `OCC(F)(F)OC(F)(F)C(F)(F)OC(F)(F)CO`, the entry is “inactive”; as for `O=S(=O)(F)C(F)(F)C(F)(F)C(F)(F)C(F)(F)C(F)(F)C(F)(F)C(F)(F)C(F)(F)F`, “inactive”; as for `C=CC(=O)OCC(F)(F)C(F)F`, “inactive”.
With `COC(=O)C(F)(F)C(F)(F)OC(F)(C(F)(F)F)C(F)(F)OC(F)=C(F)F` (centres undefined), the outcome was inactive.

The values above are taken from PubChem BioAssay (EPA / NIEHS).
